According to ChEMBL document CHEMBL3433997, “St. Jude Leishmania screening dataset” (2016):

How the values were obtained:
Format in all cases: functional
[1] = target: Solute carrier family 2, facilitated glucose transporter member 1 (Homo sapiens) (UniProt P11166); test: ST_JUDE_LEISH: Cytotoxicity at 2uM final concentration against transgenic Leishmania Mexicana promastigotes LmGLUT1 that are glucose transport deficient and complemented with the human glucose transporter GLUT1. Activity is measured by DNA content using SYBR green in vitro
Solute carrier family 2, facilitated glucose transporter member 1 (Homo sapiens), sequence (P11166 whole entry): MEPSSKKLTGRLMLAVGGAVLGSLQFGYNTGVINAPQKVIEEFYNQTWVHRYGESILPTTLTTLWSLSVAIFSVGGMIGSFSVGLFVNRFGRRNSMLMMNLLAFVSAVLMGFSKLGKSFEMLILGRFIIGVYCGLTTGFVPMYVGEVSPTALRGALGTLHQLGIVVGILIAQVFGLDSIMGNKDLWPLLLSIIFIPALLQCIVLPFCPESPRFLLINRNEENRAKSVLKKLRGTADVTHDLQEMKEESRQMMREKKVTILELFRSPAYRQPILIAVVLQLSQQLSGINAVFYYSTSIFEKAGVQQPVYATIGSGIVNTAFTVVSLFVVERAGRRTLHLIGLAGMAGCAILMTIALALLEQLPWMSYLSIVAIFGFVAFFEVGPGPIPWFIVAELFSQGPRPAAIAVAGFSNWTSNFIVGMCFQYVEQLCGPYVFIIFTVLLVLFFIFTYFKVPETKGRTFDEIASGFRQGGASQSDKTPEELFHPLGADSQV

[2] = target: Hexose transporter 1 (Plasmodium falciparum) (UniProt O97467); test: ST_JUDE_LEISH: Cytotoxicity at 2uM final concentration against transgenic Leishmania Mexicana promastigotes LmPfHT that are glucose transport deficient and complemented with the Plasmodium falciparum hexose transporter. Activity is measured by DNA content using SYBR green in vitro
[3] = target: Glucose transporter (Leishmania mexicana) (UniProt O61059); test: ST_JUDE_LEISH: Cytotoxicity at 2uM final concentration against transgenic Leishmania Mexicana promastigotes LmGT2 that are glucose transport deficient and complemented with the L. Mexicana glucose transporter 2. Activity is measured by DNA content using SYBR green in vitro

| SMILES | inhibition [1] [%] | inhibition [2] [%] | inhibition [3] [%] |
| --- | --- | --- | --- |
| N=C(NCc1ccc(O)cc1)Nc1nc(-c2ccc(OCCCn3ccnc3)cc2)cs1 | 1.63 | 0.11 | -3.09 |
| NC1=NC2(CCCCC2)N(OCCCCCCCCNc2nc(N)nc(N)n2)C(N)=N1 | 4.34 | 5.05 | 5.12 |
| CCOc1cc(Br)c(C(C)NC(=O)c2ccccc2)cc1OCC (centres undefined) | 1.08 | 0.92 | 1.97 |
| COc1cccc(-c2[nH]c3ccccc3c2CN2CCC(c3c(C)cccc3C)CC2)c1 | 2.03 | 2.95 | -1.74 |
| O=C(Nc1ccccc1F)NC1CCN(c2ccnc(Nc3ccc(F)cc3)n2)CC1 | 2.94 | 2.19 | 0.02 |
| CCOCCCn1c(=N)c(C(=O)NC(C)c2ccccc2)cc2c(=O)n3cccc(C)c3nc21 (centres undefined) | 7.84 | 6.01 | 3.81 |
| O=C(/C=C/c1ccc(Cl)cc1)NCCCCCN1CCN(C(=O)Nc2ccc(Cl)c(C(F)(F)F)c2)CC1 | 4.45 | 5 | 3.42 |
| Oc1ccc2c(CNC3CCCCC3)c(O)ccc2c1CNC1CCCCC1 | -0.71 | 0.24 | 0.34 |
| CC(C)C(C(=O)Nc1ccc2c(c1)OCO2)c1ccc(Cl)cc1 (centres undefined) | 3.38 | 2.76 | 1.99 |
| CCCNC(=O)CN1CN(c2ccccc2)C2(CCN(C(=O)c3ccc(C(C)(C)C)cc3)CC2)C1=O | -0.42 | 1.19 | -0.87 |
| Cc1c(C(=O)C2CC2CN2CCC(N3CCCC3)CC2)sc2ccccc12 (centres undefined) | 7.33 | 11.8 | 5.26 |
| CC12CN3CC(C)(CN(C1)C3c1cc(Br)ccc1O)C2O (centres undefined) | -3.78 | -1.64 | 4.22 |
| Nc1nc(Nc2cccc(Cl)c2)ncc1C(=O)NCc1ccncc1 | 9.01 | 7.86 | 8.62 |
| Cc1ccc2nc(-c3ccc(C(=O)NC4CCN(Cc5ccccc5)CC4)s3)[nH]c2c1 | -1.39 | 1.8 | 1.22 |
| Cc1cc(N(C)CCN(C)C)nc(Nc2ccc(Cl)cc2)n1 | 5.23 | 5.67 | 7.48 |
| Cc1cccc2nc(-c3ccc(-c4cccc(NC(=O)C(C)CN(C)C)c4)cc3)[nH]c12 (centres undefined) | 8.52 | 7.83 | 3.93 |
| Cc1nc(C)c(-c2ccc(Oc3ccc(Cl)cc3)c(Cl)c2)c(O)c1Br | 2.21 | 3.03 | 1.91 |

| SMILES | inhibition [1] [%] | inhibition [2] [%] | inhibition [3] [%] |
| --- | --- | --- | --- |
| Cc1cc(N[C@@H](Cc2ccccc2)C(=O)NCCc2ccccc2)nc(NCc2ccccc2C)n1 | 2.31 | 2.04 | -0.14 |
| O=C(CCc1c[nH]cn1)Nc1ccc(-c2ccc(-c3nc4ccccc4[nH]3)cc2)cc1 | 19.3 | 16.7 | 15.2 |
| Cc1cc(N2CCCC2)nc(Nc2ccc(NC(=O)C(C)Oc3ccccc3)cc2)n1 (centres undefined) | 10.6 | 15.9 | 7.47 |
| CS(=O)(=O)CCOCc1ccc(-c2ccc3ncnc(Nc4ccc(OCc5cccc(F)c5)c(Cl)c4)c3c2)o1 | 6 | 4.18 | 7 |
| Cc1ccc2nc3sc(C(=O)NCCCN4CCC(N5CCCCC5)CC4)cc3cc2c1 | -0.92 | 3.13 | 3.19 |
| COc1ccc(-c2ccc(NC(=O)c3ccc(C#N)cc3)cc2)cc1CN1CCN(C)CC1 | 4.24 | 1.9 | 2.76 |
| COc1cc(Nc2ccnc3cc(-c4nccs4)ccc23)ccc1OCCCc1nc2ccccc2[nH]1 | 3.6 | 4.2 | 4.89 |
| Cc1cccc2nc(-c3cccc(-c4cccc(NC(=O)Nc5ccsc5)c4)c3)[nH]c12 | 4.96 | 4.46 | 6.15 |
| CCN1CCN(Cc2ccc(-c3ccc(NS(=O)(=O)c4cccc5cccnc45)cc3)cc2)CC1 | 20.6 | 14 | 9.92 |
| O=C(NC1CC1)c1ccc2cc(C(=O)N3Cc4ccccc4C(c4ccccc4)C3)ccc2c1 (centres undefined) | 2.37 | -0.61 | -1.42 |
| O=C(N[C@H]1CCN(CCc2ccc(O[C@H]3CCNC3)c(Cl)c2)C1)c1ccc(Cl)c(Cl)c1 | 1.64 | 1.22 | 3.35 |
| Cn1cc(C2CCN(CCCCNC(=O)c3sc(-c4ccc(C(F)(F)F)cc4)nc3CO)CC2)c2ccccc21 | -3.34 | -1.85 | -0.2 |
| C/C=C/COc1ccc(-c2c(C)[nH]c(C)c(Cl)c2=O)cc1 | 4.66 | 6.53 | 4.16 |
| CO/C(=C\C=C\c1cc2cc(Cl)c(Cl)cc2[nH]1)C(=O)NCC(C)(C)CN(C)C | -1.89 | 2.21 | 1.65 |
| O=C(NCC1CCN(CCN2CCC(c3cn(CCO)c4ccccc34)CC2)CC1)c1ccc(-c2ccc(C(F)(F)F)cc2)cc1 | 4.27 | 5.41 | 3.71 |
| CCCCCCN(CCCCCC)CCCCNc1c2ccc(Cl)cc2nc2ccc(OC)cc12 | -3.87 | 0.39 | 0.56 |
